Experimental data published in PubChem BioAssay.
Active and inactive are the calls of the source. The rule behind the calls is not given here.

Each compound was assayed on Botulinum neurotoxin type F light chain protease (Clostridium botulinum) (assay: Clostridium botulinum type F light chain protease inhibitors, microsphere substrate cleavage, validation (AID 588459)). Details: multiplex microsphere protease substrate cleavage assay, flow cytometry; at 10 µM; hits give high values.

Structure (SMILES)	inhibition
CC(=O)SC1CC2=CC(=O)CCC2(C)C2CCC3(C)C(CCC34CCC(=O)O4)C12 (stereo not drawn)	0% (inactive)
O=C(NC(Nc1ccccn1)C(Cl)(Cl)Cl)c1ccccc1 (stereo not drawn)	-7.2% (inactive)
CCCCOc1ccc(OCCCN2CCOCC2)cc1	-1.1% (inactive)
CSc1cccc(NC(=O)/C=C/c2ccccc2)c1	-0.9% (inactive)
O=C(NC1CC1)C1CCN(C2CCN(C(=O)Cc3ccc(F)cc3)CC2)CC1	-2.4% (inactive)
CC1(C)Cc2nc3oc4c(NCc5ccccc5)ncnc4c3cc2CO1	0.7% (inactive)
COc1cccc(CC(=O)NCC2COc3ccccc3O2)c1OC (stereo not drawn)	-2.4% (inactive)
Cc1cccc2c(C(=O)O)cc(-c3cccnc3)nc12	-2.3% (inactive)
CC[C@H](CO)NCCN[C@H](CC)CO	2.2% (inactive)
COc1ccccc1C1(CC(=O)N2CCCCC2)CCOC(C(C)C)C1 (stereo not drawn)	1.1% (inactive)
CC(=O)Oc1ccc(C2OC(=O)c3ccccc3N2C(C)=O)cc1 (stereo not drawn)	2% (inactive)
CC1(C)OC2OC(C(=O)N/N=C/c3ccccc3F)C3OC(C)(C)OC3C2O1 (stereo not drawn)	2.6% (inactive)
CC12CCC(C(=O)NCc3ccccn3)(OC1=O)C2(C)C (stereo not drawn)	-1.4% (inactive)
O=C(O)[C@H](Cc1ccccc1)NC(=O)N1CCC(Cc2ccccc2)CC1	5.5% (inactive)
Cc1cccc(-n2c(Cc3ccccc3)n[nH]c2=S)c1	-1.9% (inactive)
COc1cc(/C=C/C(=O)N2CCCC2)cc(OC)c1OC	-1.5% (inactive)
COc1ccc(/C=C/C(=O)NC(=S)NN2CCCCC2c2cccnc2)cc1 (stereo not drawn)	3.7% (inactive)
Cc1nc2ccccc2n1CC(=O)NC1CCCC1	-0.9% (inactive)
O=C1c2cccc3cccc(c23)C(=O)N1c1ccccn1	-2.7% (inactive)
COC(=O)C1=C(C)N(Cc2ccco2)C(=O)/C1=C\c1ccc([N+](=O)[O-])cc1	1% (inactive)

Structure (SMILES)	inhibition
COc1ccc(-c2cc(C(=O)N3CCOCC3)c3cc(C)ccc3n2)cc1	-8.2% (inactive)
Cc1ccccc1-c1coc2cc(O)ccc2c1=O	-3.4% (inactive)
CC1(C)c2ccccc2N2CC(=O)NC21/C=C/c1ccco1 (stereo not drawn)	3.2% (inactive)
CC(=O)N=c1sc(S(N)(=O)=O)nn1C	4.1% (inactive)
c1ccc(CNc2ncnc3nc[nH]c23)cc1	-7.5% (inactive)
COc1cc(CNCCc2c[nH]c3ccccc23)cc(Cl)c1OCC(N)=O	-3.4% (inactive)
CC1(C)CC(CNCCC(c2ccc(F)cc2)c2ccco2)CCO1 (stereo not drawn)	0.9% (inactive)
COc1ccc(CNC(=O)N[C@H](C(=O)O)C(C)C)cc1OC	-0.7% (inactive)
COc1ccc(/C=C2\CCn3c2nc2cc(C(=O)O)ccc2c3=O)cc1OC	1.4% (inactive)
COc1ccc(C(C)N2CC34C=CC(O3)C(C(=O)OCC(C)C)C4C2=O)cc1 (stereo not drawn)	-1.9% (inactive)
Cc1ccc(C(=O)COC(=O)c2cnccn2)cc1[N+](=O)[O-]	2.8% (inactive)
CCCCOc1ccc(C(=O)CCN2CCCCC2)cc1	3.4% (inactive)
CC12CCC(C(=O)NCc3ccc4c(c3)OCO4)(CC1=O)C2(C)C (stereo not drawn)	1.9% (inactive)
COc1cc2c(cc1OC)-c1cc(NC3CCCCCC3)nc(=O)n1CC2	-2.3% (inactive)
COc1ccc(N2CCN(C(=S)NCc3ccccc3)CC2)cc1	2.4% (inactive)
COc1ccc2cc(C(=O)Nc3ccc(S(N)(=O)=O)cc3)sc(=O)c2c1OC	4.2% (inactive)
COc1ccc(N2C(=O)[C@@H]3Cc4ccccc4CN3C2=O)cc1	1.7% (inactive)
COc1ccc(-c2[nH]ncc2CN(C)C(C)c2ccon2)c(OC)c1 (stereo not drawn)	1.9% (inactive)
COc1ccc(C2NC(C(=O)O)Cc3c2[nH]c2ccccc32)cc1CN1CCN(c2ccc(F)cc2)CC1 (stereo not drawn)	8.8% (inactive)

What follows are compounds tested against Botulinum neurotoxin type A (Clostridium botulinum) (UniProt P0DPI0) (assay: BoNT/A light chain protease inhibitors, biochemical, multiplex microsphere flow cytometry, validation set (AID 588460)). Details: at 10 µM, hits give high values.
Sequence of Botulinum neurotoxin type A (Clostridium botulinum) (P0DPI0 whole entry, looked up): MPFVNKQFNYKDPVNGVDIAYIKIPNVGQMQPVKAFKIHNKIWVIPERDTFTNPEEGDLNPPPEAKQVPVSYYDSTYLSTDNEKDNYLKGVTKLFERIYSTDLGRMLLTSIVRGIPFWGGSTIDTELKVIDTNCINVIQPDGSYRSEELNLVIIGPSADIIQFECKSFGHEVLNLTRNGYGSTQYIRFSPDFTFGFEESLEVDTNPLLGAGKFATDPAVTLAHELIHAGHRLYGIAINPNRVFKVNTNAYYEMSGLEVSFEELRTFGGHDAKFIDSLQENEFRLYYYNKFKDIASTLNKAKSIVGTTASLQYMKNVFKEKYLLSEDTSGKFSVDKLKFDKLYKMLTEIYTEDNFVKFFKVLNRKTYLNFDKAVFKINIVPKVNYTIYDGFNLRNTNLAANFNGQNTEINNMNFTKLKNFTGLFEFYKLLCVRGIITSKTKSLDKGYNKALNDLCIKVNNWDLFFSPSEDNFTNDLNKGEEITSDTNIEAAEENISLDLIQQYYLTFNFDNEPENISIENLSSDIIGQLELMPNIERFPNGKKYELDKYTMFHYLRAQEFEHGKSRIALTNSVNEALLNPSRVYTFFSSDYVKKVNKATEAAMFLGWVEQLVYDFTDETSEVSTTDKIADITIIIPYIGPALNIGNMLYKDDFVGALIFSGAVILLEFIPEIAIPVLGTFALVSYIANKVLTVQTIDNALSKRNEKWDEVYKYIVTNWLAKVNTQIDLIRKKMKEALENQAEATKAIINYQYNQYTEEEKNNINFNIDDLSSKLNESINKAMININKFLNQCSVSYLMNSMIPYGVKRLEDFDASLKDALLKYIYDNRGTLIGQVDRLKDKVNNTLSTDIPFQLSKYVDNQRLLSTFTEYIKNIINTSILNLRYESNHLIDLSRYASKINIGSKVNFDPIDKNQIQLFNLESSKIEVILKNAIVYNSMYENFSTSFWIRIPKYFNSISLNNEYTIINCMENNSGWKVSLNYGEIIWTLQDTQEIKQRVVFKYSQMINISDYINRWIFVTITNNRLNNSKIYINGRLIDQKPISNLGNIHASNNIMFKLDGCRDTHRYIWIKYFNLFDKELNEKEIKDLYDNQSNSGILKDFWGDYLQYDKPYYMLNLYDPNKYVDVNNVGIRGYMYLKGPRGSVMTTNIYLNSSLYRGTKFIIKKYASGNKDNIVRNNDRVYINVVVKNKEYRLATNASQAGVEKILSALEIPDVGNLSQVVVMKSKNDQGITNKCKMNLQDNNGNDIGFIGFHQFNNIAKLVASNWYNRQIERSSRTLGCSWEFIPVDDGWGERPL

Structure (SMILES)	inhibition
CC(=O)SC1CC2=CC(=O)CCC2(C)C2CCC3(C)C(CCC34CCC(=O)O4)C12 (stereo not drawn)	0.1% (inactive)
O=C(NC(Nc1ccccn1)C(Cl)(Cl)Cl)c1ccccc1 (stereo not drawn)	-1.5% (inactive)
CCCCOc1ccc(OCCCN2CCOCC2)cc1	0.4% (inactive)
CSc1cccc(NC(=O)/C=C/c2ccccc2)c1	-2.3% (inactive)
O=C(NC1CC1)C1CCN(C2CCN(C(=O)Cc3ccc(F)cc3)CC2)CC1	-0.6% (inactive)
CC1(C)Cc2nc3oc4c(NCc5ccccc5)ncnc4c3cc2CO1	0.2% (inactive)
COc1cccc(CC(=O)NCC2COc3ccccc3O2)c1OC (stereo not drawn)	0.4% (inactive)
Cc1cccc2c(C(=O)O)cc(-c3cccnc3)nc12	-0.5% (inactive)
CC[C@H](CO)NCCN[C@H](CC)CO	-1.2% (inactive)
COc1ccccc1C1(CC(=O)N2CCCCC2)CCOC(C(C)C)C1 (stereo not drawn)	-0.2% (inactive)
CC(=O)Oc1ccc(C2OC(=O)c3ccccc3N2C(C)=O)cc1 (stereo not drawn)	0.3% (inactive)
CC1(C)OC2OC(C(=O)N/N=C/c3ccccc3F)C3OC(C)(C)OC3C2O1 (stereo not drawn)	-1.3% (inactive)
CC12CCC(C(=O)NCc3ccccn3)(OC1=O)C2(C)C (stereo not drawn)	-1.3% (inactive)
O=C(O)[C@H](Cc1ccccc1)NC(=O)N1CCC(Cc2ccccc2)CC1	0.9% (inactive)
Cc1cccc(-n2c(Cc3ccccc3)n[nH]c2=S)c1	-0.5% (inactive)
COc1cc(/C=C/C(=O)N2CCCC2)cc(OC)c1OC	0.4% (inactive)
COc1ccc(/C=C/C(=O)NC(=S)NN2CCCCC2c2cccnc2)cc1 (stereo not drawn)	1.8% (inactive)
Cc1nc2ccccc2n1CC(=O)NC1CCCC1	-0.2% (inactive)
O=C1c2cccc3cccc(c23)C(=O)N1c1ccccn1	0.1% (inactive)
COC(=O)C1=C(C)N(Cc2ccco2)C(=O)/C1=C\c1ccc([N+](=O)[O-])cc1	-0.6% (inactive)

Structure (SMILES)	inhibition
COc1ccc(-c2cc(C(=O)N3CCOCC3)c3cc(C)ccc3n2)cc1	-2.6% (inactive)
Cc1ccccc1-c1coc2cc(O)ccc2c1=O	0.2% (inactive)
CC1(C)c2ccccc2N2CC(=O)NC21/C=C/c1ccco1 (stereo not drawn)	0.5% (inactive)
CC(=O)N=c1sc(S(N)(=O)=O)nn1C	0.8% (inactive)
c1ccc(CNc2ncnc3nc[nH]c23)cc1	-1.3% (inactive)
COc1cc(CNCCc2c[nH]c3ccccc23)cc(Cl)c1OCC(N)=O	0% (inactive)
CC1(C)CC(CNCCC(c2ccc(F)cc2)c2ccco2)CCO1 (stereo not drawn)	-1.4% (inactive)
COc1ccc(CNC(=O)N[C@H](C(=O)O)C(C)C)cc1OC	-1.2% (inactive)
COc1ccc(/C=C2\CCn3c2nc2cc(C(=O)O)ccc2c3=O)cc1OC	1% (inactive)
COc1ccc(C(C)N2CC34C=CC(O3)C(C(=O)OCC(C)C)C4C2=O)cc1 (stereo not drawn)	-1.2% (inactive)
Cc1ccc(C(=O)COC(=O)c2cnccn2)cc1[N+](=O)[O-]	-0.2% (inactive)
CCCCOc1ccc(C(=O)CCN2CCCCC2)cc1	1.8% (inactive)
CC12CCC(C(=O)NCc3ccc4c(c3)OCO4)(CC1=O)C2(C)C (stereo not drawn)	1.2% (inactive)
COc1cc2c(cc1OC)-c1cc(NC3CCCCCC3)nc(=O)n1CC2	-1.4% (inactive)
COc1ccc(N2CCN(C(=S)NCc3ccccc3)CC2)cc1	-0.6% (inactive)
COc1ccc2cc(C(=O)Nc3ccc(S(N)(=O)=O)cc3)sc(=O)c2c1OC	0.6% (inactive)
COc1ccc(N2C(=O)[C@@H]3Cc4ccccc4CN3C2=O)cc1	0.4% (inactive)
COc1ccc(-c2[nH]ncc2CN(C)C(C)c2ccon2)c(OC)c1 (stereo not drawn)	1.4% (inactive)
COc1ccc(C2NC(C(=O)O)Cc3c2[nH]c2ccccc32)cc1CN1CCN(c2ccc(F)cc2)CC1 (stereo not drawn)	0.4% (inactive)
